In PubChem BioAssay AID651710 (Broad Institute, 2012):
“And” between values parts separate entries of the source, which are not always exact repeats. Identical values can stand only once. Among all 360,000 compounds or so, about 1,600 (0.44%) were called active.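 How the source made its calls: active means every replicate showing at least 50% inhibition; inconclusive means mean inhibition at least 50% but not in every replicate; inactive means the rest.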 The entries come from a sample that favours actives as a whole.

The compounds below were run against DNA repair protein RAD52 homolog (Homo sapiens) (UniProt P43351) (assay: RAD52 DNA annealing inhibitors, primary screen, biochemical, FRET, single point, set 2 (AID 651710)). Details: recombinant RAD52 DNA annealing, FRET fluorescence; at 18.7 µM; stronger effect = higher value.
Sequence of DNA repair protein RAD52 homolog (Homo sapiens) (P43351 whole entry, looked up): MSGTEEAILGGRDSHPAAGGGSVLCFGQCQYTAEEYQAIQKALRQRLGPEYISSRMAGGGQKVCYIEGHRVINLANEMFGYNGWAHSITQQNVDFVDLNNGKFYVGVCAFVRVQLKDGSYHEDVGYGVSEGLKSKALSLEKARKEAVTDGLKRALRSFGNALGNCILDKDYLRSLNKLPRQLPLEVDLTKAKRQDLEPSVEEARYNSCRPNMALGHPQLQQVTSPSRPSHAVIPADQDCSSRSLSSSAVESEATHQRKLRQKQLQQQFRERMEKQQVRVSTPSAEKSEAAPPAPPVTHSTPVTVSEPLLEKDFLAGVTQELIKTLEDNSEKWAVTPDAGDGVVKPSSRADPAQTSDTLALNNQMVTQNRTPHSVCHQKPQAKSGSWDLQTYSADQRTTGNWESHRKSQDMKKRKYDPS

Structure (SMILES)	inhibition
CCCCCCCCCCOC(=O)Cn1c(COc2ccc(C)cc2)[n+](C)c2ccccc21	79.8% (active)
O=C(C[C@H]1CC[C@H](NC(=O)c2ccc(F)cc2)[C@@H](CO)O1)NCCc1ccncc1	2.72% (inactive)
O=C(c1ccccc1)N1CCN(c2cc(-c3ccccc3)nc3cc(-c4cccc(Cl)c4)nn23)CC1	-9.17% (inactive)
CCOCCCNC(=S)Nc1ccc2nc(N3CCN(CC)CC3)cc(C)c2c1	61% (active)
C[C@@H]1CN([C@H](C)CO)C(=O)Cc2cc(NC(=O)CCCN(C)C)ccc2O[C@@H]1CN(C)Cc1ccc(Oc2ccccc2)cc1	54.4% (inactive)
CC(=O)c1cccc(-c2cnc3c(NC=O)cc(-c4ccccc4Oc4ccccc4)cn23)c1	-29.2% (inactive)
Cc1cccc(C(=O)OC(C)CN2CCN(C)CC2)c1 (stereo not drawn)	-5.75% (inactive)
C[C@H](CO)N1C[C@H](C)[C@@H](CN(C)Cc2ccc(Cl)c(Cl)c2)Oc2ccc(NC(=O)Cn3cnnn3)cc2CC1=O	5.4% (inactive)
O=C(Cc1ccccc1)N1CC[C@@H]2[C@H](CO)Nc3ccc(-c4ccccc4)cc3[C@@H]21	-10.7% (inactive)
C[C@@H]1CCCCO[C@H](CN(C)Cc2ccccc2)[C@@H](C)CN([C@H](C)CO)C(=O)c2cc(NS(=O)(=O)c3ccc(Cl)cc3)ccc2O1	35.2% (inactive) and -9.61% (inactive)
COc1ccc(-c2cn(CC[C@H]3CC[C@@H](NC(=O)CCN4CCCCC4)[C@H](CO)O3)nn2)cc1	-7.25% (inactive)
CO[C@@H]1CN(C)C(=O)c2ccc(NC(=O)C3CC3)cc2OC[C@@H](C)N(Cc2ccncc2)C[C@@H]1C	17% (inactive)
Cc1oc2c(c1C(=O)N1CCOCC1)C(=O)c1ccccc1C2=O	-120% (inactive)
CC1CN(c2nc(Nc3ccccc3)nc(N)c2[N+](=O)[O-])CC(C)O1 (stereo not drawn)	-8.87% (inactive)
C[C@H](CO)N1C[C@H](C)[C@@H](CN(C)S(C)(=O)=O)OCCCC[C@H](C)Oc2ccc(NC(=O)Nc3ccc(C(F)(F)F)cc3)cc2C1=O	9.95% (inactive)
O=C1CCC(C(=O)OCC(=O)Nc2ccc(OC(F)F)cc2)=NN1	54.8% (active)
C[C@@H]1CN([C@H](C)CO)C(=O)c2cccc(NC(=O)C3CCOCC3)c2O[C@H]1CN(C)S(=O)(=O)c1ccc(Cl)cc1	-3.65% (inactive)
CC(C)NC(=O)Nc1ccc2c(c1)C(=O)N([C@@H](C)CO)C[C@H](C)[C@@H](CN(C)S(C)(=O)=O)O2	-11% (inactive)
COCC(=O)N(C)C[C@@H]1Oc2ncc(C#Cc3ccccc3OC)cc2C(=O)N([C@@H](C)CO)C[C@H]1C	0.963% (inactive)
CO[C@@H]1CN(C)C(=O)c2cc(NS(=O)(=O)c3cn(C)cn3)ccc2OC[C@@H](C)N(CCC(F)(F)F)C[C@H]1C	7.94% (inactive)
CCS(=O)(=O)N1CCC2(CC1)CN[C@H](CO)c1c2c2ccc(OC)cc2n1C	5.49% (inactive)

Structure (SMILES)	inhibition
O=C(CN1CCOCC1)N[C@@H]1CC[C@H](CCNS(=O)(=O)c2ccccc2F)O[C@H]1CO	-13.5% (inactive)
CN(C)CC(=O)Nc1ccc2c(c1)[C@@H]1C[C@H](CC(=O)NCc3ccc(-c4ccccc4)cc3)O[C@@H](CO)[C@@H]1O2	43.1% (inactive)
Cc1cc(N2CCOCC2)nc2ccc(NC(=S)N3CCN(Cc4ccccc4)CC3)cc12	-21.2% (inactive)
NCCCCCC(=O)N/N=C/c1ccc2nccnc2c1	87.9% (active)
CC(C)NC(=O)N(C)C[C@H]1OCCCC[C@H](C)Oc2ccc(NC(=O)Nc3ccc(C(F)(F)F)cc3)cc2C(=O)N([C@H](C)CO)C[C@@H]1C	-13.2% (inactive)
CNC(=O)c1cccc2nc3ccccc3nc12	2.55% (inactive)
CN1CCC(CN)(N2CCN(c3ccccc3)CC2)CC1	83.9% (active)
Cc1noc(C)c1S(=O)(=O)Nc1ccc2c(c1)CC(=O)N([C@@H](C)CO)C[C@H](C)[C@H](CN(C)C(=O)Nc1ccccc1)O2	-0.934% (inactive)
COc1ccc(-n2nnnc2SCC(=O)c2ccc(OC)c(OC)c2)cc1	-22.4% (inactive)
COc1cccc(CN2[C@H](CO)[C@@H]3c4ccccc4N(C(=O)c4ccncc4)C[C@@H]32)c1	-8.72% (inactive)
COc1cccc(-c2cnc3c(c2)C(=O)N([C@@H](C)CO)C[C@@H](C)[C@H](CN(C)C(=O)CN(C)C)O3)c1	18.6% (inactive)
CO[C@H]1CN(C)C(=O)c2ccc(NC(C)=O)cc2OC[C@H](C)N(CC2CC2)C[C@@H]1C	5.82% (inactive)
O=C(CN1CCOCC1)N1CC(=O)N2[C@H](C1)[C@H](c1ccc(/C=C/c3ccccc3)cc1)[C@@H]2CO	-3.93% (inactive)
CC(=O)Nc1ccc(CNc2nc(NCCN(C)C)nc3cc(-c4ccccc4)sc23)cc1	98.5% (active)
COc1ccc2c3c([nH]c2c1)[C@H](CO)N(C(=O)c1ccccc1)CC31CCN(S(=O)(=O)c2cccs2)CC1	2.57% (inactive)
CS(=O)(=O)N1[C@H](C#N)[C@H](c2ccc(C#CC3CC3)cc2)[C@H]1CO	-26.1% (inactive)
COCCNC(=O)C[C@@H]1C[C@@H]2c3cc(NC(=O)Nc4ccc(C(F)(F)F)cc4)ccc3O[C@@H]2[C@@H](CO)O1	1.63% (inactive)
CN1CCN(C2Cc3ccc(Cl)cc3Sc3ccc(F)cc32)CC1 (stereo not drawn)	54.5% (active)
O=C(C[C@H]1CC[C@H](NC(=O)Nc2ccccc2F)[C@@H](CO)O1)NCc1ccccc1	-8.56% (inactive)
COC(=O)Cc1nnn2c1[C@H](C)[C@@H](OC)c1cc(Br)ccc1-2	-4.62% (inactive)
O=C(NCCCN1CCOCC1)c1cn(-c2ccccc2)nc1-c1ccc(F)cc1	-2.27% (inactive)

Structure (SMILES)	inhibition
Cn1c(=O)n(C)c2cc(C(=O)Nc3ccc(Br)cc3)ccc21	-11.5% (inactive)
CN(C)CCNC(=O)c1ccc(Cl)c2cc3ccccc3nc12	94.5% (active)
COc1ccc2c3c(n(C)c2c1)[C@@H](CO)NCC31CCN(CC2CC2)CC1	55.9% (active)
O=C(Nc1ccccc1)[C@@H]1[C@@H](CO)[C@@H]2Cn3c(cccc3=O)[C@@H]2N1C(=O)C1CC1	2.14% (inactive)
O=C([C@@H]1[C@@H](CO)[C@@H]2Cn3c(ccc(-c4ccccc4)c3=O)[C@H]1N2CCC(F)(F)F)N1CCCCC1	9.81% (inactive)
O=C(N[C@H]1CC[C@@H](CCNS(=O)(=O)c2ccccc2)O[C@@H]1CO)c1cnccn1	-13.2% (inactive)
Cc1cc(C)c2nc3nc(C)cc(C)c3c(N)c2c1	91% (active)
C[C@H]1CCCCO[C@H](CN(C)S(=O)(=O)c2ccc(F)cc2)[C@@H](C)CN([C@@H](C)CO)C(=O)c2cc(NS(=O)(=O)c3cn(C)cn3)ccc2O1	-9.68% (inactive)
C[C@@H](O)C#Cc1ccc([C@H]2[C@@H](CO)N3CCCCN(CC4CC4)C[C@@H]23)cc1	-24.5% (inactive)
CN(C)CCNC(=O)c1cccc(-c2cnc3c(NC=O)cc(-c4cccc(C(F)(F)F)c4)cn23)c1	67% (active)
O=C(NC1CCC1)[C@H]1[C@H](CO)[C@H]2Cn3c(ccc(C4=CCCCC4)c3=O)[C@@H]1N2CC1CC1	1.51% (inactive)
CC(C)NC(=O)N(C)C[C@H]1OCCCC[C@H](C)Oc2ccc(NC(=O)CCC(F)(F)F)cc2C(=O)N([C@@H](C)CO)C[C@@H]1C	-0.514% (inactive)
CO[C@@H]1CN(C)C(=O)c2cc(NC(=O)Nc3ccc4c(c3)OCO4)ccc2OC[C@@H](C)NC[C@@H]1C	-75.6% (inactive)
CCN(CC)CCN(C(=O)c1ccc2c(c1)CCCC2)c1nc2c(OC)cccc2s1	53.9% (active)
CCc1c(C)nc2c(-c3ccccc3)c(C)nn2c1Nc1ccc(NC(C)=O)cc1	-12.3% (inactive)
C[C@H](CO)N1C[C@H](C)[C@@H](CN(C)Cc2ccncc2)OCCCC[C@H](C)Oc2ccc(NS(=O)(=O)c3ccc(Cl)cc3)cc2C1=O	-15.9% (inactive)
Cc1ccc2nc(CN(C)C(=O)[C@@H](Cc3ccccc3)NC(=O)[C@H]3O[C@@H](n4ccc(=O)[nH]c4=O)[C@H](O)[C@@H]3O)[nH]c2c1	5.6% (inactive)
CC(C)NC(=O)N(C)C[C@H]1Oc2ccc(N(C)C)cc2C(=O)N([C@@H](C)CO)C[C@H]1C	-18.9% (inactive)
C[C@H](CO)N1C[C@H](C)[C@H](CN(C)C)Oc2ccc(NC(=O)Nc3ccc(F)cc3)cc2CC1=O	-3.53% (inactive)
COc1ccc(NC(=O)N(C)C[C@H]2Oc3ccc(NS(=O)(=O)c4ccc(F)cc4)cc3C(=O)N([C@@H](C)CO)C[C@@H]2C)cc1	15.8% (inactive)
C[C@H](CO)N1C[C@H](C)[C@H](CN(C)C(=O)Nc2ccc3c(c2)OCO3)Oc2ccc(NC(=O)Nc3ccccc3)cc2CC1=O	-4.77% (inactive)
